Screens deposited in PubChem BioAssay by several laboratories.
Sampled rows, rich in hits. Any-hit rate of the full collection: about 27%.
CYP2C9 act – CYP2C9 (human) activation | recombinant CYP2C9, luciferin-H conversion, luminescence; stronger effect = higher value; factor 1 = untreated enzyme, 0 = blocked | activation factor at 5 µM | actives 1.4% (n = 96,000);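 active = activation factor of 2 or more for CYP2C9 at a 5 µM dose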;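 also: 0 = sulfaphenazole-blocked wells and 1 = vehicle-only wells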
Cav3 T inh – blocks human Cav3.2 T-type calcium channel. O95180. Cav3.2-expressing cells, Fluo-4 calcium fluorescence FDSS; stronger effect = lower value. B-score at 10 µM. actives 4% (n = 100,000);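 active = single-dose well whose peak fluorescence ratio is a statistical outlier from its plate by either plate-standardised score or position-corrected B-score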
CYP2C19 inhib – inhibitors of human CYP2C19 | P33261 | CYP2C19 Supersomes, luciferin-H EGE luminescence, 30 min | inhibition, % at 5 µM | actives 21% (n = 96,000) | AID 778;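 active = CYP2C19 inhibition above a set limit at 5 µM in the primary screen, cut at about 50% in these data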;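 also: plate controls were negative control wells for no effect and 2.5 mM tranylcypromine positive control for full effect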
CYP2C19 activ – activators of human cytochrome P450 2C19 | AID 1025 | recombinant CYP2C19, luciferin-H EGE luminescence; stronger effect = higher value; 0 = fully inhibited enzyme, 1 = untreated enzyme | activation factor at 5 µM | P33261 | 96,000 tested, under 10 active;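 active = activation factor of at least 2 at 5 µM in the primary screen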;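 also: 0 = wells with 2.5 mM tranylcypromine and 1 = vehicle-only wells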
CYP2C9 inhib – human CYP2C9 inhibition; actives 20% (n = 96,000); CYP2C9 Supersomes, luciferin-H conversion, luminescence; inhibition, % at 5 µM; AID 777;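 active = blocking of liver enzyme CYP2C9 beyond about 50% at 5 µM, limit read from the data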
Starred values were filed as active, the others as inactive; . = not tested or not shown.

SMILES	CYP2C9 act	Cav3 T inh	CYP2C19 inhib	CYP2C19 activ	CYP2C9 inhib
CC(C)N(C(=O)Cn1c(SCC(=O)NCc2ccc3c(c2)OCO3)nc2ccccc21)C(C)C	.	1.92	.	.	.
O=C(C/C=N/OCc1ccc(Cl)cc1Cl)c1ccc(Cl)cc1	1	-2.93	28.0	0.7	1.3
Cc1ccc(C(c2sc3nc(C)nn3c2O)N2CCN(CCO)CC2)cc1 (stereo unspecified)	.	0.0156	.	.	.
CCOC(=O)COc1cccc2c(=O)n(CC(=O)N3CCC(C)CC3)ccc12	.	0.736	.	.	.
CCOc1ccccc1C1C(C#N)=C(N)Oc2n[nH]c(CC)c21 (stereo unspecified)	0.7	0.158	40.9	0.6	32.6
COC(=O)C1ON2OC(C(=O)OC)C(C(=O)OC)C2C1CC(C)=O (stereo unspecified)	1	0.685	-2.0	1	2.1
CC(C)(C)n1nnnc1C(c1ccncc1)N(Cc1ccccc1)Cc1ccco1 (stereo unspecified)	0.1	-1.08	73.7*	0.3	86.7*
Cc1ccc(CN=C2Nc3ccccc3CS2)cc1	0.7	-1.99	70.9*	0.3	34.9
COc1ccccc1C/C(N)=N/OC(=O)COc1ccc(C)cc1C	.	-1.89	.	.	.
CC(=O)Nc1nnc(-c2ccc3c(c2)CCCC3)o1	1	.	17.8	0.8	-1.3
O=C(CN1CC(c2ccccc2)CC1=O)OCc1ccccc1F (stereo unspecified)	0.4	-1.02	88.3*	0.1	55.9*
Cc1cc(-c2nc3cccnc3s2)ccc1NS(=O)(=O)c1ccc2c(c1)OCCO2	0	-0.483	30.6	0.7	96.2*
CC1CC(C)CN(CCCNC(=O)C2CCC(=O)N2C2CCCC2)C1 (stereo unspecified)	0.8	0.2	2.1	1	23.0
Cc1ccc(CSc2nnc(-c3ccncc3)n2CC2CCCO2)cc1 (stereo unspecified)	0.7	0.641	59.7*	0.4	25.3
O=C(O)COc1ccc(/C=N/NC(=O)C2CCCN2S(=O)(=O)c2ccc(Cl)cc2)cc1 (stereo unspecified)	0.9	0.431	15.6	0.8	9.0
COc1ccc(S(=O)(=O)N(C)CC(=O)Nc2ccccc2SC)cc1	1.1	0.532	98.0*	0	-6.6
CN1c2ccccc2C(O)=C(C(=O)Nc2ccccc2)S1(=O)=O	0.2	-0.125	-7.1	1.1	75.9*
Cc1c(NC(=S)/C=C2\N(C)c3ccccc3C2(C)C)c(=O)n(-c2ccccc2)n1C	1.9	0.0111	64.7*	0.4	-93.1
CCOC(=O)c1c(NC(=O)CSc2nnc(C)s2)sc2c1CCC(C)C2 (stereo unspecified)	.	-4.02	.	.	.
Cn1c(=O)c2c(nc(NCC3CCCO3)n2Cc2ccccc2)n(C)c1=O (stereo unspecified)	.	3.21	.	.	.
O=S(=O)(Nc1ncnc2sc3c(c12)CCC3)c1ccc2ccccc2c1	0.2	-4.71*	17.3	0.8	78.6*
Cn1cccc1Cc1nnc(SCC(=O)Nc2ccc(F)cc2)n1CCc1ccccc1	0.7	-7.36*	37.6	0.6	30.6
O=C(CN1CCOCC1)Nc1ccccc1Cl	1	-1.78	19.3	0.8	1.2
CC1=CC(C)(C)N(C(=O)CSc2ncn[nH]2)c2ccc(C)cc21	0.4	0.0848	89.4*	0.1	55.4*
COCCn1nnnc1C(c1ccc(C)cc1)N1CCN(Cc2ccc3c(c2)OCO3)CC1 (stereo unspecified)	0.5	.	47.7	0.5	51.4*
SMILES	CYP2C9 act	Cav3 T inh	CYP2C19 inhib	CYP2C19 activ	CYP2C9 inhib
CCOc1ccc2c(=O)c(Oc3ccccc3OCC)coc2c1	2.1*	-0.65	73.6*	0.3	-105.3
COCCNC(=O)C(C)Oc1ccc(Cl)cc1Cl (stereo unspecified)	0.5	1.06	94.2*	0.1	46.2
CCCOc1ccc(C2C(C(=O)c3ccc(C)o3)=C(O)C(=O)N2Cc2cccnc2)cc1 (stereo unspecified)	0.4	-2.71	-9.8	1.1	59.1*
CC1=C(C(=O)OC(C)C)C(c2c[nH]c3ccccc23)n2ncnc2N1 (stereo unspecified)	0.8	-0.58	60.7*	0.4	21.3
CC1=C(C(=O)NCc2ccccc2)C(c2cccs2)n2ncnc2N1 (stereo unspecified)	1	-1.43	7.0	0.9	3.9
COc1cc(OC)c(CN2CCN(c3ccc(F)cc3)CC2)cc1Br	0.9	-1.98	77.5*	0.2	11.1
CC1CCC2(CC1)C(Nc1cccc(Cl)c1)=NC(=S)N2CC#N (stereo unspecified)	.	-4.35	.	.	.
CCC(=O)NC(c1cccc([N+](=O)[O-])c1)c1c(OC(C)=O)ccc2ccccc12 (stereo unspecified)	.	-1.78	.	.	.
CCCCN(CC)C(=O)c1cccc(Cl)c1	0.8	0.453	70.8*	0.3	17.9
N#CC(Nc1ccccc1)c1ccccc1OCc1ccccc1 (stereo unspecified)	0.1	-0.0641	85.6*	0.1	89.3*
CC12CC(NC(=O)N1c1cccc(C(=O)N3CCN(c4ccccc4)CC3)c1)c1ccccc1O2 (stereo unspecified)	0.5	-5.4*	57.9*	0.4	53.0*
O=C(CN1CCCCCC1)Nc1ccc(F)c(F)c1	.	-0.913	.	.	.
CN(CCOc1ccccc1)S(=O)(=O)c1ccc2oc3ccccc3c2c1	1.6	-5.43*	52.2*	0.5	-62.2
S=P(c1ccc(N2CCOCC2)cc1N1CCOCC1)(N1CCOCC1)N1CCOCC1	0.8	.	25.4	0.7	17.7
O=C(NC1CCCC1)c1ccc(CS(=O)(=O)c2ccc(Br)cc2)o1	0.1	0.299	10.5	0.9	86.2*
CCCNc1nc(C)nc2c1cnn2CCc1ccccc1	0.8	0.278	88.6*	0.1	15.3
CC1CN(C(NC(=O)C(C)(C)C)C(Cl)(Cl)Cl)CC(C)O1 (stereo unspecified)	1	0.00765	0.9	1	3.7
Cc1cc2c(c(=O)n1Cc1ccc3c(c1)OCO3)C(c1cccnc1)C(C#N)=C(N)O2 (stereo unspecified)	0.5	-0.0875	28.5	0.7	51.7*
Cc1ccc(Sc2c(C(=O)Nc3ccc(F)cc3F)c(C(F)(F)F)nn2C)cc1	0.9	0.945	19.1	0.8	8.1
O=C(CSc1ccc2nnc(-c3ccccn3)n2n1)N1CCN(c2ccccc2)CC1	1	0.114	38.5	0.6	-0.8
CC(C)OC(=O)c1c(NC(=O)c2cnn3c2NC(c2ccccc2)CC3C(F)F)sc2c1CCCC2 (stereo unspecified)	1.1	.	-1.6	1	-9.1
O=C(CCCSc1ccccc1)Nc1nc(-c2ccccn2)cs1	0.6	-6.34*	12.5	0.9	38.3
CC(C)Oc1ccccc1C1CC(=O)Nc2c1c(=O)n(C)c(=O)n2C (stereo unspecified)	1.1	.	-10.6	1.1	-7.6
Cc1ccc(S(=O)(=O)N2CCN(C(=O)c3ccccc3)C2C(C)C)cc1 (stereo unspecified)	1	-1.1	42.7	0.6	0.4
CCNC(=O)C1CCCN1S(=O)(=O)c1ccc(C)cc1 (stereo unspecified)	.	1.2	.	.	.
COc1ccc2nc(SCC(=O)Nc3ccccc3C#N)[nH]c2c1	0.3	-0.321	37.7	0.6	67.1*
Cc1onc(-c2ccccc2Cl)c1C(=O)N1CCCc2ccccc21	0.8	-1.18	68.4*	0.3	16.5
